Molecules are shown by their SMILES. More than one record can exist for a structure, and the calls need not agree. Active and inactive are the calls of the source. Rule for the calls: active = hit-call score of the fitted dose curve at least 0.9, where 1 is the maximum; inactive = score below 0.9.

The assay in a line: BSK_3C_uPAR: BioMAP Diversity Plus: 3C Assay for Urokinase-type plasminogen activator receptor (uPAR) Biomarker Activity (AID 2282998). Conditions: BioMAP 3C HUVEC, uPAR biomarker ELISA; actives raise or lower the signal. The method, then:
BSK_3C is a cell-based, multiplexed-readout assay that uses umbilical vein endothelium, a human vascular primary cell, with measurements taken at 24 hours after chemical dosing in a 96-well plate.BSK_3CAR is an assay component measured in the BSK_3C assay. It measures uPAR antibody related to regulation of gene expression using ELISA technology.Data from the assay component BSK_3CAR was analyzed into 1 assay endpoint. This assay endpoint, BSK_3CAR, was analyzed with bidirectional fitting relative to DMSO as the negative control and baseline of activity. Using a type of binding reporter, gain or loss-of-signal activity can be used to understand changes in the signaling as they relate to the gene PLAUR. Furthermore, this assay endpoint can be referred to as a primary readout, because this assay has produced multiple assay endpoints where this one serves a signaling function. To generalize the intended target to other relatable targets, this assay endpoint is annotated to the cytokine intended target family, where the subfamily is plasmogen activator.
The levels of cell surface (or secreted, indicated by the prefix "s") biomarker endpoints were measured by ELISA. Overt cytotoxicity to cells in confluent adherent cultures (all systems other than the BT system) was assessed by measuring total protein levels using sulforhodamine B (SRB) staining in parallel cultures at the time of biomarker measurements, indicated as SRB endpoints. For proliferation assays for adherent cell types, individual cell types are cultured at sub-confluence and relative cell numbers quantified by SRB staining at time points optimized for each system (48 h: 3C and CASM3C systems; 72 h: BT and HDF3CGF systems; 96 h: SAg system). SRB was performed by staining cells with 0.1% SRB after fixation with 10% TCA and reading wells at 560 nm.Viability and proliferation of PBMC (T cells) was quantified by Alamar Blue reduction for the SAg and BT systems. For PBMC viability (referred to as PBMC Cytotoxicity within the assay endpoint names), cells were plated (75,000/well in a 96-well plate) and then chemical samples added for 1 h before addition of activators, SEB and TSST-1 (20 ng/mL final concentration each). Cells were incubated for 90 h. Then, Alamar Blue (20 uL/well) (Invitrogen, Cat DAL1100) was added for 6 h, and the plates were read with a fluorescence microplate reader at 546/580 nm (excitation/emission). For PBMC proliferation, cells were plated and activated as above but incubated for only 16 h prior to addition of Alamar Blue. Plates were read after 6 h.
On to `NC(=O)NN=Cc1ccc([N+](=O)[O-])o1`, for which the outcome was inactive. On the same count and under the same terms, with `OCCC(F)(F)C(F)(F)C(F)(F)C(F)(F)F` the entry was “inactive”; with `CCCCCOC(C)=O`, “inactive”.

`CCOC(N)=O`: the result was inactive. Still for that read-out and setting: under `CC(C)CCCCCCOC(=O)C1CCCCC1C(=O)OCCCCCCC(C)C` (stereo not given) stands “inactive”; under `COCc1nnc(-c2ccc[n+]([O-])c2)n1-c1c(Cl)c(Cl)cc2[nH]c(=O)c(=O)[nH]c12`, “inactive”; under `S=P(N1CC1)(N1CC1)N1CC1`, “inactive”. As for `CC(=O)c1ccccc1`, the result was inactive. On the same count and under the same terms, under `O=c1[nH]cnc2c1ncn2[C@H]1CC[C@@H](CO)O1` stands “inactive”; under `FC(F)C(F)(F)COCC1CO1` (stereo not given), “inactive”; under `C[C@@H](Oc1ccc(CNC(=O)c2cccnc2Oc2ccc3c(c2)OCO3)c(F)c1)C(=O)O`, “inactive”.

Turning to `O=C(O)c1cccc(C(=O)O)c1`, the result was inactive.

For `O=S(=O)(O)c1ccc(N=Nc2c(O)ccc3cc(S(=O)(=O)O)ccc23)cc1`, the outcome was inactive. As to `O=C(Cl)C(F)(F)C(F)(F)C(F)(F)C(=O)Cl`, the outcome was inactive. Consider `O=C(O)[C@H](O)[C@@H](O)C(=O)O`, for which the result was inactive. Consider `CCn1nc(C)c2c1C(=O)NCC(c1ccc(O)cc1)=N2`, for which the result was inactive. `FC(F)(F)COC(OCC(F)(F)F)OCC(F)(F)F`: the outcome was inactive. On the same count and under the same terms, under `CCCCCCCC/C=C\CCCCCCCC(=O)OC[C@@H](O)[C@H]1OC[C@H](O)[C@H]1O` stands “inactive”. In the case of `CC[C@H](C)C(=O)O[C@H]1C[C@H](O)C=C2C=C[C@H](C)[C@H](CC[C@@H](O)C[C@@H](O)CC(=O)O)[C@H]21`, the outcome was inactive. The same measure, in the same setting: under `c1ccc2cc3ccccc3cc2c1` stands “inactive”. As for `OC(O)(C(F)C(O)(O)C(F)(F)F)C(F)(F)F`, the result was inactive and the AC50 is 15.2 µM (active). On to `NC(N)=O`, for which the result was inactive.

In the case of `CCCC(CCC)C(=O)O`, the outcome was inactive. `COc1cc2c(c(OC)c1OC)-c1ccc(OC)c(=O)cc1[C@@H](NC(C)=O)CC2`: the AC50 is 0.149 µM (active).

For `OCCOCCOCCO`, the result was inactive.

As to `CCc1cccc(CC)c1N`, the outcome was inactive. Take `CCCCCCCCCCCCCCCCOS(=O)(=O)O`: the result was inactive. Regarding `OC[C@H]1O[C@@H]2O[C@H]3[C@H](O)[C@@H](O)[C@@H](O[C@H]4[C@H](O)[C@@H](O)[C@@H](O[C@H]5[C@H](O)[C@@H](O)[C@@H](O[C@H]6[C@H](O)[C@@H](O)[C@@H](O[C@H]7[C@H](O)[C@@H](O)[C@@H](O[C@H]1[C@H](O)[C@H]2O)O[C@@H]7CO)O[C@@H]6CO)O[C@@H]5CO)O[C@@H]4CO)O[C@@H]3CO`, the result was inactive. Still for that read-out and setting: with `Cn1c(=O)c2[nH]cnc2n(C)c1=O` the entry was “inactive”; with `NCC(F)(F)C(F)(F)C(F)(F)C(F)(F)F`, “inactive”; with `CCOc1ccc2[nH]cc(C(=O)NCc3ccccc3)c(=O)c2n1`, “inactive”.

With `OC(CCl)CCl`, the result was inactive. For `C=CCc1cc(S(=O)(=O)c2ccc(O)c(CC=C)c2)ccc1O`, the concentration at half-maximal activity (AC50) was 12.8 µM (active). As for `C=CN1CCCC1=O`, the outcome was inactive.

Turning to `O=C(O)c1cccc(C[C@@H]2COc3ccc(OCc4nc5cc(F)ccc5s4)cc3[C@@H]2O)c1`, the result was inactive. Turning to `OCc1c[nH]c2ccccc12`, the AC50 is 20 µM (active). Still for that read-out and setting: with `c1ccc(C(O[C@@H]2CCCN(CCc3ccc4c(c3)OCO4)C2)c2ccccc2)cc1` the figure was 27.5 µM (active). As for `CC(C)CC(C)O` (stereo not given), the result was inactive. In the case of `C[Si](C)(C)C(F)(F)C(F)(F)C(F)(F)F`, the result was inactive.

The values are drawn from PubChem BioAssay (EPA / NIEHS).
